From PubChem BioAssay (NCI)
The panel holds about 83,000 compounds, 20% with a hit somewhere; the sample as a whole holds those more often.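 Cell lines were cultured in 96-well plates, exposed to a single compound concentration, and assessed for percent growth 48 hours later.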 Unmarked numbers belong to inactive results. Rule for the calls: active = growth percent below 10; inactive = the rest.

System: SW-620 colon
Test: NCI-60 one-dose screen, 48 h (100 = growth as untreated, 0 = no growth, -100 = all killed)
Settings: 10 µM unless noted

Structure (SMILES)	growth
O=C(OCc1ccccc1)n1nnc2ccccc21	107%
COC1(OC)C2(Cl)C(Cl)=C(Cl)C1(Cl)C1COCC12 (stereo not given)	85.8%
CCOC(=O)CO	110%
COc1cc(C(=O)NC(=S)NCc2ccncc2)cc(OC)c1OC	110%
Nc1ncnc2c1ncn2C1OC(CO)C2OC21 (stereo not given)	99.5%
CC(C)(C)[Si](C)(C)OCC1OC(n2cnc3c(N)ncnc32)CC1OS(C)(=O)=O (stereo not given)	98.1%
Cc1ccc(C)c(CCO)c1	98.3%
CC(=O)CSc1ncnc2nc[nH]c12	96%
CCOC(OCC)C(=O)c1ccccc1	92.3%
CCCCCCCCCCCCCCCCOc1ccccc1NC(=O)CC(C)=O	110%
CC1(c2ccccc2)CO1 (stereo not given)	108%
Cc1ccc(C)c(CN(C)C)c1O	97.1%
C/C(=N\N=C(/C)c1cccc([N+](=O)[O-])c1)c1cccc([N+](=O)[O-])c1	101%
Cc1nc(C)c(C(=O)O)cc1C(=O)O	109%
CCN(CC)CCCC(C)NC(=S)N/N=C(\C)c1ccccn1 (stereo not given)	47.5%
COc1ccc(-c2csc(NC(=O)Nc3nc(-c4ccc(OC)cc4)cs3)n2)cc1	98.1%
NC(CSSCC(N)C(=O)O)C(=O)O (stereo not given)	21.7%

Structure (SMILES)	growth
Cc1cc(Cc2ccccc2)c(O)c(Cc2ccccc2)c1	102%
NNc1ncnc2nc[nH]c12	41.6%
CCCOCc1cn[nH]n1	109%
CCN(C(=O)Nc1ccccc1Cl)c1ccccc1	108%
Cc1ccc(O)c(N)c1	121%
CC1CC2C3CCC4=CC(=O)CCC4(C)C3CCC2(C)C1(O)C(=O)CO (stereo not given)	113%
c1cc(CNCCNCc2ccncc2)ccn1	105%
CC(C)Sc1ncnc2nc[nH]c12	108%
NNC(=O)CCCCl	105%
COc1cccc(N=CNc2cccc(OC)c2)c1	98.5%
Cc1c(Cl)cccc1NC(=S)NC(=O)c1ccccc1	106%
COc1cc(-c2ccc(NC(=O)CC(C)=O)c(OC)c2)ccc1NC(=O)CC(C)=O	104%
Clc1ncnc2nc[nH]c12	103%
CN(C)c1ncnc2c1cnn2C	98.7%
CC1CC(C)S(=O)(=O)C1 (stereo not given)	108%
Cc1cc(C(=O)NN)c(C#N)c(=O)[nH]1	102%

System: MCF7 breast
Test: as above
Settings: 10 µM unless noted

Structure (SMILES)	growth
O=C(OCc1ccccc1)n1nnc2ccccc21	97.3%
COC1(OC)C2(Cl)C(Cl)=C(Cl)C1(Cl)C1COCC12 (stereo not given)	101%
CCOC(=O)CO	97.5%
COc1cc(C(=O)NC(=S)NCc2ccncc2)cc(OC)c1OC	98.3%
Nc1ncnc2c1ncn2C1OC(CO)C2OC21 (stereo not given)	93.6%
CC(C)(C)[Si](C)(C)OCC1OC(n2cnc3c(N)ncnc32)CC1OS(C)(=O)=O (stereo not given)	105%
Cc1ccc(C)c(CCO)c1	112%
CC(=O)CSc1ncnc2nc[nH]c12	74.7%
CCOC(OCC)C(=O)c1ccccc1	94.4%
CCCCCCCCCCCCCCCCOc1ccccc1NC(=O)CC(C)=O	91.9%
CC1(c2ccccc2)CO1 (stereo not given)	103%
Cc1ccc(C)c(CN(C)C)c1O	102%
O=Cc1ccc(O)c(O)c1	96.5%
C/C(=N\N=C(/C)c1cccc([N+](=O)[O-])c1)c1cccc([N+](=O)[O-])c1	86.8%
Cc1nc(C)c(C(=O)O)cc1C(=O)O	109%
CCN(CC)CCCC(C)NC(=S)N/N=C(\C)c1ccccn1 (stereo not given)	25.7%
COc1ccc(-c2csc(NC(=O)Nc3nc(-c4ccc(OC)cc4)cs3)n2)cc1	71.6%
NC(CSSCC(N)C(=O)O)C(=O)O (stereo not given)	20.4%
Cc1cc(Cc2ccccc2)c(O)c(Cc2ccccc2)c1	105%

Structure (SMILES)	growth
NNc1ncnc2nc[nH]c12	33%
CCCOCc1cn[nH]n1	103%
CCN(C(=O)Nc1ccccc1Cl)c1ccccc1	100%
Cc1ccc(O)c(N)c1	99.9%
CC(C)(C)NCCC(O)c1cc(C(F)(F)F)nc2c(C(F)(F)F)cccc12 (stereo not given)	92.6%
CC1CC2C3CCC4=CC(=O)CCC4(C)C3CCC2(C)C1(O)C(=O)CO (stereo not given)	99.8%
c1cc(CNCCNCc2ccncc2)ccn1	100%
CC(C)Sc1ncnc2nc[nH]c12	98.1%
Cc1cc2nc(C)c(C)nc2cc1C	90.7%
NNC(=O)CCCCl	98.4%
COc1cccc(N=CNc2cccc(OC)c2)c1	92.2%
Cc1c(Cl)cccc1NC(=S)NC(=O)c1ccccc1	53.3%
Cc1[nH]c(=S)[nH]c(=O)c1C	101%
COc1cc(-c2ccc(NC(=O)CC(C)=O)c(OC)c2)ccc1NC(=O)CC(C)=O	106%
Clc1ncnc2nc[nH]c12	94.9%
CN(C)c1ncnc2c1cnn2C	94%
CC1CC(C)S(=O)(=O)C1 (stereo not given)	102%
Cc1cc(C(=O)NN)c(C#N)c(=O)[nH]1	93%
